We go through 40 molecules from PubChem BioAssay (NCI).

Structures are written as SMILES. This is part of a sample that, as a whole, favours compounds with a hit. Of some 83,000 tested, about 20% had one in any assay.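 Plates (96-well) were seeded with cells, treated with compound at one concentration, and incubated for 48 hours before percent growth was determined.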 Unmarked numbers belong to inactive results. The source made the active and inactive calls.

The subject of the assay is HCC-2998 colon. The experiment in a line: NCI-60 one-dose screen, 48 h (100 = growth as untreated, 0 = no growth, -100 = all killed). Particulars: 10 µM unless noted. The protocol:
Growth inhibition of the HCC-2998 human tumor cell line is measured as a screen for anti-cancer activity. Cells are grown in 96 well plates and exposed to the test compound for 48 hours. Compounds are tested at a single concentration, which is 10^-5 M for most compounds. The reported endpoint is percent growth (GI% or GIPRCNT), where numbers from 0 - 100% represent growth inhibition, and numbers from -100% - 0 represent cell death. For example, a value of 40 represents 60% growth inhibition. A value of 0 means no net growth occurred over the course of the experiment. A value of -40 indicates 40% of cells at the beginning of the experiment died by the end of the experiment. A value of -100 means all cells are dead at the end of the experiment.
NCI-60 Human Tumor Cell Lines Screen was performed using the standard one-dose NCI protocol, which is described in more detail at https://dtp.cancer.gov/discovery_development/nci-60/default.htm.
Compounds with GIPRCNT values below 10 were considered active. Activity score was based on GIPRCNT using the following formula: […]
Score is 0 for GIPRCNT values of 100 or above, 50 for GIPRCNT values of 0, and 100 for GIPRCNT values of -100.
As to `COc1cc(-c2nc(-c3ccccc3)[nH]c2-c2ccnc(NCCCNS(=O)(=O)c3cccc(F)c3)n2)ccc1Cl`, the growth is 55.5%.
Then `COC(=O)c1[nH]nc2c1C1(C(=O)c3cccc4cccc1c34)C(C#N)=C(N)O2` (stereo not given), with 106%; and `COc1cc(-c2nn(C(C)(C)C)cc2-c2ccnc(NCCCNS(=O)(=O)c3ccc(F)cc3)n2)ccc1Cl`, with 108%; and `COc1ccc(/C(N)=N/C(N)=N/c2nc3ccccc3s2)cc1`, with 91.9%.
The result for `O=C(Nc1ccc2c(ccn2Cc2ccccn2)c1)c1cnccn1` reads 115%; that for `NC(N)=Nc1ccc(Oc2cccc(Nc3ccc(Cl)cc3)c2)cn1`, -89.1% (active); that for `NC(N)=Nc1ccc(Oc2cccc(NC(N)=Nc3ccc(Cl)c(C(F)(F)F)c3)c2)cn1`, 62.6%.
For `C=C(C=O)[C@@H]1CC[C@]2(CO)CC[C@]3(C)[C@H](CC[C@@H]4[C@@]5(C)CCCNC(C)(C)[C@@H]5CC[C@]43C)[C@@H]12`, the growth is -65.7% (active).
With `Cc1ccc(CSc2nc(-c3ccc(Cl)cc3)c(C#N)c(N3CCOCC3)n2)cc1`, the growth is 104%.
As for `CC(C)(C)c1ccc(C(=O)Nc2nc3ccc(O)cc3s2)cc1`, the growth is 14.7%.
The result for `CC1(C)[C@@H](O)CC[C@]2(C)[C@H]3CC[C@@H]4[C@H]5[C@H](C(=O)/C=C\c6ccncc6)CC[C@]5(O)CC[C@@]4(C)[C@]3(C)CC[C@@H]12` reads 77.9%.
The result for `COc1cc(-c2nc3sccn3c2-c2ccnc(S(C)(=O)=O)n2)ccc1F` reads 100%; that for `Cc1cc(C)c2sc(=O)n(Cc3nnc(SCCC(=O)O)o3)c2n1`, 104%; that for `COc1ccc([C@@H]2c3[nH]c4ccccc4c3C[C@H]3C(=O)N(C4CCN(CC5CCCCC5)CC4)CC(=O)N23)c(OC)c1`, 78.6%.
With `Cc1ccc2c(c1)C(=O)/C(=C/c1cccc(F)c1)S2`, the growth is 113%.
The result for `COc1ccc2c(c1)Oc1nc(N)c(C#N)c(N)c1C2Sc1ccc(C)cc1` (stereo not given) reads -64.2% (active); that for `CNC(=O)c1cc(-c2ccc(NS(=O)(=O)c3ccc(C)cc3)cc2)nc2cccnc12`, 108%.
Consider `C=C(C=O)[C@@H]1CC[C@]2(C)[C@H](CC=C3[C@H]4[C@@H](C)[C@H](C)CC[C@]4(C(=O)OC)CC[C@]32C)[C@@]1(C)CCC#N`, for which the growth was -48.8% (active).
As to `C[C@@H]1C[C@H]2C(=O)O[C@@H](C)C(NC(=O)[C@H](Cc3cc(F)cc(F)c3)NC(=O)Nc3ccc(C4CC4)cc3F)C(=O)N3CCC[C@H]3C(=O)N3CCCC[C@H]3C(=O)N[C@@H](CO)C(=O)N2C1` (stereo not given in full), the growth is 24%.
Then `CCOC(=O)c1c(N)c(C#N)cn1-c1cc(OC)c(OC)c(OC)c1`, with 115%; and `N=c1c2cc(-c3ccccc3)oc2ncn1/N=C/c1ccc(Cl)cc1`, with 102%; and `COC(=O)c1ccc(NC2=C/C(=N/S(=O)(=O)c3ccc(C(=O)O)cc3)c3ccccc3C2=O)cc1`, with 105%.
The result for `O=c1c2ccccc2nc(COc2ccccc2)n1NS(=O)(=O)c1ccc(Cl)cc1` reads 77.6%; that for `N#Cc1cn(Cc2ccc(Cl)cc2Cl)c(C(=O)c2ccc(Br)cc2)c1N`, 108%.
Then `C=C(C=O)[C@@H]1CC[C@]2(C)[C@H](C(=O)C=C3[C@H]4C[C@](C)(C(=O)OC)CC[C@]4(C)CC[C@]32C)[C@@]1(C)CCC#N`, with -73% (active); and `COc1ccc(Oc2ccc(/C=N/NC(=O)CSc3nc4ccccc4c(=O)n3-c3ccc(Cl)cc3)cc2)cc1`, with 83.3%.
On to `CN1CCN(c2ccc(/C=N/Nc3nc4ccccc4c(=O)n3-c3ccccc3)cc2)CC1`, for which the growth was 103%.
Then `COc1ccc(C(=O)Nc2ncc(Cc3ccccc3Cl)s2)cc1`, with 6.97% (active); and `COc1cc(-c2nc(SCCC(C)C)nc(NNC(=O)c3ccncc3)c2C#N)cc(OC)c1OC`, with 92.1%; and `O=C(NNc1nc2cc(F)ccc2n2c(CN3CCCC3)ccc12)c1cnccn1`, with 35.7%.
Then `O=C(NCCN1CCCC1)c1ccc(-c2nc3ccc4[nH]ncc4c3c3c2CCCC3)cc1`, with -1.05% (active).
Then `Cn1cc(-c2nc(N)nnc2-c2c[nH]c3ccccc23)c2cc(Br)ccc21`, with 57.6%.
As to `N/C(=N\C(N)=N\c1nc2ccccc2s1)c1ccc(C(F)(F)F)cc1`, the growth is 94%.
The result for `O=C(CN1CCN(c2cc(=O)n(-c3ccccc3)c3ccccc23)CC1)Nc1cccc(C(F)(F)F)c1` reads 84.8%.
The result for `O=S(=O)(NCCCNc1nccc(-c2[nH]c(-c3ccccc3)nc2-c2ccc(Cl)c(O)c2)n1)c1cccc(F)c1` reads 101%; that for `O=C(c1ccc(O)c(C(=O)N2Cc3ccc(OCCC[P+](c4ccccc4)(c4ccccc4)c4ccccc4)cc3C2)c1)N1Cc2cccc(F)c2C1`, 68.4%.
Regarding `C[C@@H](Nc1ncnc2ccc(-c3cnc(Cl)c(NS(C)(=O)=O)c3)cc12)c1ccccc1`, the growth was 70.6%.
Then `Cc1cccc(/C=C/C(=O)Nc2ncc(Cc3cccc(C)c3)s2)c1`, with 34.8%; and `Nc1nc(N)c2c(n1)NC(c1ccc(Cl)cc1)CC(c1ccc(Nc3nc(NCCO)nc(N4CCOCC4)n3)cc1)=N2` (stereo not given), with 108%.
The result for `COc1ccc(/C=N/NC2=NC3C(S2)N(C)C(=O)N3C)cc1` (stereo not given) reads 67%.
